About 79,000 compounds went through this panel and 15% of them were active in at least one assay; those are over-represented in the sample as a whole. Activity calls are given as the source filed them. Rule as the data show it: active = growth inhibition above about 70%; inactive = the rest.
Legend:
[1] = NCI Yeast Anticancer Drug Screen. Data for the rad52 strain (AID 147);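 also: 0% = growth of vehicle-treated control cultures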; settings: S. cerevisiae rad52 mutant growth inhibition, hits give high values
Outline: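 Here a repair-compromised yeast strain receives each compound; its growth is then quantified and normalised to vehicle-only controls.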

[2] = NCI Yeast Anticancer Drug Screen. Data for the wt1 strain (AID 149);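 also: 0% = growth of vehicle-treated wt1 cultures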; settings: S. cerevisiae wt1 strain (SPY 50644) growth inhibition, hits give high values
Outline: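 wt1 strain grown with compound or vehicle; inhibition taken from the growth difference.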

[3] = NCI Yeast Anticancer Drug Screen. Data for the rad50EPP+ strain (AID 151);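 also: 0% = growth of vehicle-treated control cultures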; settings: S. cerevisiae rad50 mutant strain, hits give high values
Outline: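 Read-out is yeast growth inhibition relative to vehicle; cells used were the rad50EPP+ strain.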

[4] = NCI Yeast Anticancer Drug Screen. Data for the mgt1 strain (AID 153); settings: S. cerevisiae mgt1 mutant growth inhibition, hits give high values
Outline: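 Measured: inhibition of mgt1 yeast growth by compound, normalized to vehicle-treated cultures.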

[5] = NCI Yeast Anticancer Drug Screen. Data for the rad50 strain (AID 155);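 also: 0% = growth of vehicle-only cultures of the same strain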; settings: S. cerevisiae rad50 strain growth inhibition, hits give high values
Outline: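 DNA repair mutant yeast, compound exposure, growth read-out; inhibition is taken relative to vehicle.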

[6] = NCI Yeast Anticancer Drug Screen. Data for the mec2-1 strain (AID 157); settings: S. cerevisiae mec2-1 strain, hits give high values
Outline: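 Using mec2-1 yeast: add compound, measure growth, express inhibition versus vehicle-treated cultures.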

[7] = NCI Yeast Anticancer Drug Screen. Data for the sgs1 mgt1 strain (AID 161);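 also: 0% = growth of cultures given vehicle only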; settings: S. cerevisiae sgs1 mgt1 strain, hits give high values
Outline: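 Percent growth inhibition was derived by comparing compound-exposed mutant yeast with vehicle-exposed cultures. The strain carries alterations in DNA damage repair.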

[8] = NCI Yeast Anticancer Drug Screen. Data for the CLN2oe strain (AID 163);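 also: 0% = growth of vehicle-only control cultures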; settings: S. cerevisiae CLN2oe strain, hits give high values
Outline: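 Whole-cell yeast growth assay. A strain engineered for altered cell-cycle control received compound, and inhibition relative to vehicle-treated cultures was recorded.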

[9] = NCI Yeast Anticancer Drug Screen. Data for the cln2 rad14 strain (AID 165);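 also: 0% = growth equal to vehicle treated cultures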; settings: S. cerevisiae cln2 rad14 strain, hits give high values
Outline: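 Yeast strain cln2 rad14, bearing defects in cell cycle control and DNA repair, serves as the test system; values reflect growth inhibition compared with vehicle.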

[10] = NCI Yeast Anticancer Drug Screen. Data for the bub3 strain (AID 167); settings: S. cerevisiae bub3 mutant strain, hits give high values
Outline: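 In this screen, a yeast mutant lacking normal mitotic checkpoint function is challenged with compound. Relative growth versus vehicle gives the inhibition value.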

[11] = NCI Yeast Anticancer Drug Screen. Data for the wt2 strain (AID 169);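 also: 0% = growth of vehicle-treated yeast cultures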; settings: S. cerevisiae wt2 strain growth inhibition, hits give high values
Outline: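 Treated yeast vs. vehicle-treated yeast: growth inhibition determined.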

[12] = NCI Yeast Anticancer Drug Screen. Data for the mlh1 strain (AID 171);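 also: 0% = growth of vehicle-treated control cultures of the same strain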; settings: S. cerevisiae mlh1 strain growth inhibition, hits give high values
Outline: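 A yeast strain with a defined genetic lesion serves as the test organism. Cultures receive compound or vehicle, and growth is measured.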

[13] = NCI Yeast Anticancer Drug Screen. Data for the sgs1 strain (AID 173);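 also: 0% = growth of vehicle-only control cultures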; settings: S. cerevisiae sgs1 mutant, hits give high values
Outline: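 A genetically defined yeast mutant is incubated with the test compound, and its growth is compared to that of the same strain given vehicle.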

[14] = NCI Yeast Anticancer Drug Screen. Data for the mlh1 rad18 strain (AID 175); settings: S. cerevisiae mlh1 rad18 strain growth inhibition, hits give high values
Outline: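 Steps: expose repair-defective yeast to compound; measure growth; express inhibition against vehicle-treated controls.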

[15] = NCI Yeast Anticancer Drug Screen. Data for the rad18 strain (AID 177); settings: S. cerevisiae rad18 mutant growth inhibition, hits give high values
Outline: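 Measured value is growth inhibition of a yeast strain bearing a DNA repair alteration, referenced to vehicle-treated cells.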

[16] = NCI Yeast Anticancer Drug Screen. Data for the rad14 strain (AID 159);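 also: 0% = growth of vehicle-treated control cultures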; settings: S. cerevisiae rad14 strain growth inhibition, hits give high values
Outline: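 DNA repair-defective yeast, compound-exposed; % growth inhibition derived by comparison with vehicle-treated controls.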

[17] = at 5.0 µM (retest, dose inferred, filed as 0.5)
[18] = at 50.0 µM (retest, dose inferred, filed as 5.0)

Measured: growth inhibition

CCN(CC)CCNc1ccc([N+](=O)[O-])c2nc3ccccc3c(N)c12
active: [1]; at 100.0 µM 81% | [3]; at 100.0 µM 77% | [5]; [18] 71% | [5]; at 50.0 µM 74.3% | [5]; at 100.0 µM 84% | [7]; at 50.0 µM 82.1% | [14]; at 50.0 µM 85.2%
inactive: [1]; at 1.2 µM 1% | [1]; at 3.7 µM -6% | [1]; at 11.0 µM 10% | [1]; at 33.0 µM 31% | [2]; at 1.2 µM -10% | [2]; at 3.7 µM -7% | [2]; at 11.0 µM -13% | [2]; at 33.0 µM -9% | [2]; at 100.0 µM -6% | [3]; at 1.2 µM -14% | [3]; at 3.7 µM -4% | [3]; at 11.0 µM 1% | [3]; at 33.0 µM 34% | [4]; at 1.2 µM -14% | [4]; at 3.7 µM -18% | [4]; at 11.0 µM -20% | [4]; at 33.0 µM -21% | [4]; at 100.0 µM -15% | [5]; at 1.2 µM 10% | [5]; at 3.7 µM 14% | [5]; [17] 2% | [5]; at 11.0 µM 15% | [5]; at 33.0 µM 46% | [6]; at 1.2 µM -13% | [6]; at 3.7 µM -23% | [6]; [17] -5% | [6]; at 11.0 µM -11% | [6]; at 33.0 µM -13% | [6]; [18] -2% | [6]; at 50.0 µM 35.2% | [6]; at 100.0 µM 0% | [7]; [17] -4% | [7]; [18] 6% | [8]; at 1.2 µM 5% | [8]; at 3.7 µM -7% | [8]; at 11.0 µM -12% | [8]; at 33.0 µM -6% | [8]; at 100.0 µM 4% | [9]; [17] 7% | [9]; [18] 39% | [9]; at 50.0 µM 36.6% | [10]; at 1.2 µM -15% | [10]; at 3.7 µM -40% | [10]; [17] -9% | [10]; at 11.0 µM -21% | [10]; at 33.0 µM -12% | [10]; [18] 20% | [10]; at 50.0 µM 7.35% | [10]; at 100.0 µM -11% | [11]; at 1.2 µM 1% | [11]; at 3.7 µM -1% | [11]; at 11.0 µM -2% | [11]; at 33.0 µM -3% | [11]; at 100.0 µM 2% | [12]; at 1.2 µM -5% | [12]; at 3.7 µM -7% | [12]; at 11.0 µM -9% | [12]; at 33.0 µM -4% | [12]; at 100.0 µM 8% | [13]; at 1.2 µM -4% | [13]; at 3.7 µM 2% | [13]; at 11.0 µM 6% | [13]; at 33.0 µM -2% | [13]; at 100.0 µM 13% | [14]; [17] -28% | [14]; [18] 15% | [15]; at 1.2 µM -6% | [15]; at 3.7 µM -9% | [15]; at 11.0 µM -10% | [15]; at 33.0 µM -8% | [15]; at 100.0 µM -4%

Cc1cc(C(C)(C)CC(C)(C)C)ccc1O
inactive: [1]; at 1.2 µM -22% | [1]; at 3.7 µM -45% | [1]; at 11.0 µM 15% | [2]; at 1.2 µM -1% | [2]; at 3.7 µM -22% | [2]; at 11.0 µM 17% | [3]; at 1.2 µM -16% | [3]; at 3.7 µM -16% | [3]; at 11.0 µM 1% | [3]; at 33.0 µM 60% | [4]; at 1.2 µM -52% | [4]; at 3.7 µM -66% | [4]; at 11.0 µM -37% | [5]; at 1.2 µM 12% | [5]; at 3.7 µM 11% | [5]; [17] 25% | [5]; at 11.0 µM 38% | [6]; at 1.2 µM -41% | [6]; at 3.7 µM -58% | [6]; [17] 28% | [6]; at 11.0 µM 3% | [16]; at 1.2 µM -3% | [16]; at 3.7 µM -30% | [16]; at 11.0 µM 16% | [8]; at 1.2 µM -31% | [8]; at 3.7 µM -28% | [8]; at 11.0 µM -17% | [9]; [17] 55% | [10]; at 1.2 µM -9% | [10]; at 3.7 µM -49% | [10]; [17] 6% | [10]; at 11.0 µM 32% | [11]; at 1.2 µM -20% | [11]; at 3.7 µM -34% | [11]; at 11.0 µM -10% | [12]; at 1.2 µM -16% | [12]; at 3.7 µM -53% | [12]; at 11.0 µM -16% | [13]; at 1.2 µM -17% | [13]; at 3.7 µM -38% | [13]; at 11.0 µM 14% | [14]; [17] 26% | [15]; at 1.2 µM -13% | [15]; at 3.7 µM -42% | [15]; at 11.0 µM 36%
active: [1]; at 33.0 µM 98% | [1]; at 100.0 µM 98% | [2]; at 33.0 µM 99% | [2]; at 100.0 µM 99% | [3]; at 100.0 µM 99% | [4]; at 33.0 µM 98% | [4]; at 100.0 µM 99% | [5]; at 33.0 µM 98% | [5]; [18] 79% | [5]; at 50.0 µM 92.3% | [5]; at 100.0 µM 99% | [6]; at 33.0 µM 99% | [6]; [18] 70% | [6]; at 50.0 µM 91.8% | [6]; at 100.0 µM 99% | [16]; at 33.0 µM 99% | [16]; at 100.0 µM 99% | [8]; at 33.0 µM 98% | [8]; at 100.0 µM 99% | [9]; [18] 98% | [9]; at 50.0 µM 92.8% | [10]; at 33.0 µM 98% | [10]; [18] 99% | [10]; at 50.0 µM 92.4% | [10]; at 100.0 µM 99% | [11]; at 33.0 µM 99% | [11]; at 100.0 µM 99% | [12]; at 33.0 µM 95% | [12]; at 100.0 µM 99% | [13]; at 33.0 µM 99% | [13]; at 100.0 µM 99% | [14]; [18] 73% | [14]; at 50.0 µM 92.9% | [15]; at 33.0 µM 98% | [15]; at 100.0 µM 98%

COc1cc2cc3c4cc(OC)c(OC)cc4cc[n+]3c(C)c2cc1OC
active: [5]; [18] 92% | [6]; [17] 73% | [6]; [18] 83% | [10]; at 50.0 µM 79.8%
inactive: [1]; at 1.2 µM -21% | [1]; at 3.7 µM -21% | [1]; at 11.0 µM -16% | [1]; at 33.0 µM -20% | [1]; at 100.0 µM -13% | [2]; at 1.2 µM -33% | [2]; at 3.7 µM -31% | [2]; at 11.0 µM -32% | [2]; at 33.0 µM -37% | [2]; at 100.0 µM -31% | [3]; at 1.2 µM -18% | [3]; at 3.7 µM -17% | [3]; at 11.0 µM -21% | [3]; at 33.0 µM -20% | [3]; at 100.0 µM -26% | [4]; at 1.2 µM -21% | [4]; at 3.7 µM -29% | [4]; at 11.0 µM -38% | [4]; at 33.0 µM -34% | [4]; at 100.0 µM -31% | [5]; at 1.2 µM 5% | [5]; at 3.7 µM 1% | [5]; [17] 59% | [5]; at 11.0 µM 3% | [5]; at 33.0 µM 10% | [5]; at 50.0 µM 51.4% | [5]; at 100.0 µM 7% | [6]; at 1.2 µM -13% | [6]; at 3.7 µM -11% | [6]; at 11.0 µM -7% | [6]; at 33.0 µM -16% | [6]; at 50.0 µM 6.05% | [6]; at 100.0 µM -5% | [7]; [17] -28% | [7]; [18] -6% | [7]; at 50.0 µM 36.6% | [8]; at 1.2 µM -22% | [8]; at 3.7 µM -35% | [8]; at 11.0 µM -28% | [8]; at 33.0 µM -39% | [8]; at 100.0 µM -5% | [9]; [17] 61% | [9]; [18] 26% | [9]; at 50.0 µM 15.2% | [10]; at 1.2 µM 0% | [10]; at 3.7 µM 12% | [10]; [17] 5% | [10]; at 11.0 µM 13% | [10]; at 33.0 µM 6% | [10]; [18] 19% | [10]; at 100.0 µM 9% | [11]; at 1.2 µM -30% | [11]; at 3.7 µM -28% | [11]; at 11.0 µM -35% | [11]; at 33.0 µM -31% | [11]; at 100.0 µM -22%

Source: PubChem BioAssay (NCI)
